# Reference: PubChem BioAssay (Tox21)
# Results filed as inconclusive are left out. The source made the active and inactive calls. Calls follow the shape of the dose curve; as a rule, active = well fitted activation curve with a large enough effect in the signal ratio in the repeat runs (not every such curve was filed as active); inconclusive = weak or mixed curves; inactive = flat fitted curve, though single readings scatter; the % refers to the signal ratio.
# Assay: qHTS assay to identify small molecule agonists of H2AX (AID 1224845)
# Details: CHO-K1 phospho-H2AX Ser139 HTRF, 3 h; series mostly up to 154 µM; activation (H2AX phosphorylation): at the top concentration
# Excerpt: National Center for Advancing Translational Sciences [NCATS]
# NIH Chemical Genomics Center [NCGC]
# U.S. Environmental Protection Agency [EPA]
# National Institutes of Environmental Health Sciences [NIEHS]
# National Toxicology Program [NTP]
# U.S. Food and Drug Administration [FDA]
# HTRF phospho-H2AX (Ser139) assay (Cisbio Bioassays, US) enables the quantitative detection of the histone variant H2AX when phosphorylated on serine 139. When double-stranded DNA breaks, either by ionizing radiation or endogenous physiological processes, H2AX becomes phosphorylated at Ser139. This phospho-Ser139 serves as a sensitive biomarker for the detection of such breaks, localizing the site of DNA repair. So, HTRF phospho-H2AX Ser139 is a pertinent assay to study genome stability, the cell cycle, DNA repair, and it serves as a biomarker for cancer, and to understand aging. Wild type CHO-K1 cells were used to identify the inducers of Phospho-H2AX Ser 139 from the Tox21 10K compound collections.
# Tox21 Assay Protocol Summary:
# The CHO-K1 cells suspended in culture medium containing 10% FBS were dispensed at 1000 cells/ 3 ul/well in 1536-well white wall/solid bottom plates (Greiner Bio-One North America, NC) using a Multidrop Combi (Thermo Fisher Scientific Inc., Waltham, MA). After the assay plates were incubated at 37C overnight, 23 nl of compounds at 15 concentrations (from 5-48 columns) or positive control (from 1 to 4 columns) were transferred to the assay plates using a Pintool station (Wako, San Diego, CA) into each well resulting in a final DMSO concentration of 0.76%. After 3hr incubation at 37C, 1 uL/well Supplemented Lysis buffer (diluted 100 fold blocking reagent in lysis buffer) (HTRF Phospho-H2A.X (S139) Assay kit from Cisbio US Inc., Bedford, MA) was added using a Flying Reagent Dispenser (FRD) (Aurora Discovery, CA). After 10sec spin at 1000 rpm in a plate centrifuge, the assay plates were incubated at room temperature for 30 min. Then followed by the addition of 1 uL/well detection buffer (containing a mixture of two antibodies, one labeled with cryptate, Anti pH2AX (S139)-K and another labeled with d2, Anti H2AX-d2) using FRD. After incubation at room temperature for 24 hr, the time resolved fluorescence at excitation 320 nm and emissions at 665 nm and 620 nm was measured using an Envision plate reader (PerkinElmer, Waltham, MA).
# % is scaled to controls: 0 for no effect and ±100 for the full control effect; potency is read from the fitted curve at half-maximal effect.
SMILES,activation (H2AX phosphorylation),Potency
Cc1nc(C2CCCCC2)c(-c2ccc(S(N)(=O)=O)c(F)c2)o1,-0.209% [at 70.9 µM] (inactive),–
CC(=O)OCC(=O)[C@@]1(O)[C@H](C)C[C@H]2[C@@H]3CCC4=CC(=O)C=C[C@]4(C)[C@@]3(F)[C@@H](O)C[C@@]21C,3.3% [at 70.9 µM] (inactive),–
O=C(O)CNC(=O)c1ccc(CO)o1,1.88% (inactive),–
Nc1ccn([C@@H]2O[C@H](CO)[C@@H](O)C2O)c(=O)n1 (stereo not given in full),–,56.6 µM (active)
CCOC(=O)c1ccccc1,-0.272% (inactive),–
Cc1onc(-c2c(Cl)cccc2Cl)c1C(=O)Cl,-1.3% [at 70.9 µM] (inactive),–
NCCCC[C@H](N[C@@H](CCc1ccccc1)C(=O)O)C(=O)N1CCC[C@H]1C(=O)O,-0.177% [at 70.9 µM] (inactive),–
C[N+]1(CC2COC(c3ccccc3)(c3ccccc3)O2)CCCCC1 (stereo not given),-1.86% [at 31.6 µM] (inactive),–
Nc1ccn([C@@H]2O[C@H](CO)[C@@H](O)C2(F)F)c(=O)n1,–,0.982 µM (active)
C[C@@H]1C[C@H]2[C@@H]3C[C@H](F)C4=CC(=O)C(Cl)=C[C@]4(C)[C@@]3(F)[C@@H](O)C[C@]2(C)[C@@]1(O)C(=O)CO,-3.75% [at 70.9 µM] (inactive),–
O=CN(CCO)CCO,-2.01% (inactive),–
CCCO[Si](OCCC)(OCCC)OCCC,2.23% (inactive),–
O=C(O)CCCC[P+](c1ccccc1)(c1ccccc1)c1ccccc1,1.51% [at 70.9 µM] (inactive),–
CC(=O)c1ccc2ccccc2c1,0.719% (inactive),–
CC(C)(CCC(=O)O)C(=O)O,-0.959% (inactive),–
NC(=O)N[C@@H](CCC(=O)O)C(=O)O,-1.66% [at 70.9 µM] (inactive),–
COCCOC[C@H](CC1(C(=O)NC2CCC(C(=O)O)CC2)CCCC1)C(=O)Oc1ccc2c(c1)CCC2 (stereo not given in full),1.55% (inactive),–
CC1(C)[C@@H]2CC[C@@]1(C)[C@H](O)C2,-1.43% (inactive),–
CO[C@@]1(NC(=O)CSC[C@@H](N)C(=O)O)C(=O)N2C(C(=O)O)=C(CSc3nnnn3C)CS[C@@H]21,-0.225% [at 70.9 µM] (inactive),–
CCOC(=O)C1=NOC(c2ccccc2)(c2ccccc2)C1,0.0321% (inactive),–

SMILES,activation (H2AX phosphorylation),Potency
CCC(C)(CCCC(C)C)OC(C)=O (stereo not given),3.03% (inactive),–
COc1cc(C(=O)OC(COCCC(C)C)CN2CCOCC2)cc(OC)c1OC (stereo not given),-0.6% [at 70.9 µM] (inactive),–
CCCCCCCCCCOc1cc2c(=O)c(C(=O)OCC)c[nH]c2cc1OCC,0.376% [at 14 µM] (inactive),–
CCCCCCCCCC[N+](C)(C)[O-],-0.116% (inactive),–
Cc1ccc(C(=O)c2ccc(CC(=O)O)n2C)cc1,-2.47% [at 70.9 µM] (inactive),–
CC1OC1C1CCC2(C)OC2C1 (stereo not given),0.145% (inactive),–
O=Cc1cccc(Br)c1,-2.55% (inactive),–
CC[N+](C)(CC)CCOC(=O)C1c2ccccc2Oc2ccccc21,1.1% [at 70.9 µM] (inactive),–
C[C@@H]1CCC[C@H](C)N1,1.4% [at 70.9 µM] (inactive),–
COC(=O)C1=C(C)NC(C)=C(C(=O)OC(C)C)C1c1cccc2nonc12 (stereo not given),0.273% [at 70.9 µM] (inactive),–
CC(C)C(=O)OC(=O)C(C)C,-0.183% (inactive),–
C=COC(=O)C(C)(CC)CCC(C)C (stereo not given),0.588% (inactive),–
CCCC[N+](C)(CCCC)CCCC,0.503% (inactive),–
COc1cc(-c2ccc(=O)[nH]n2)ccc1OC(F)F,3.31% [at 70.9 µM] (inactive),–
C[N+]1(C)CCCC(OC(=O)C(O)(c2ccccc2)c2ccccc2)C1 (stereo not given),0.0046% [at 70.9 µM] (inactive),–
O=C(O)CNC(=O)c1ccccc1,-2.05% [at 70.9 µM] (inactive),–
O=C(O)c1cn(C2CC2)c2cc(N3CCNCC3)c(F)cc2c1=O,0.0805% [at 70.9 µM] (inactive),–
C[N+]12CCC(CC1)C(OC(=O)C(O)(c1ccccc1)c1ccccc1)C2 (stereo not given),0.76% [at 70.9 µM] (inactive),–
[O-][n+]1cccc(CO)c1,-1.78% [at 70.9 µM] (inactive),–
CCC(C(=O)NC(=O)NC(C)=O)c1ccccc1 (stereo not given),0.0984% [at 70.9 µM] (inactive),–
